Results taken from PubChem BioAssay AID624500 (National Center for Advancing Translational Sciences (NCATS), 2012).
Results filed as inconclusive are left out. Active and inactive are the calls of the source. Calls follow the shape of the dose curve; as a rule, active = well fitted inhibition curve with a large enough effect; inconclusive = small, poorly fitted or top-dose-only effect; inactive = flat fitted curve, though single readings scatter.

The compounds below were run against D(3) dopamine receptor (Homo sapiens) (UniProt P35462) (assay: HTS Assay for Allosteric Antagonists of the Human D2 Dopamine Receptor: SAR in D3 Beta Arrestin Assay). Details: DiscoveRx PathHunter D3 beta-arrestin, luminescence, 90 min; series mostly up to 57.1 µM.
Sequence of D(3) dopamine receptor (Homo sapiens) (P35462 whole entry, looked up): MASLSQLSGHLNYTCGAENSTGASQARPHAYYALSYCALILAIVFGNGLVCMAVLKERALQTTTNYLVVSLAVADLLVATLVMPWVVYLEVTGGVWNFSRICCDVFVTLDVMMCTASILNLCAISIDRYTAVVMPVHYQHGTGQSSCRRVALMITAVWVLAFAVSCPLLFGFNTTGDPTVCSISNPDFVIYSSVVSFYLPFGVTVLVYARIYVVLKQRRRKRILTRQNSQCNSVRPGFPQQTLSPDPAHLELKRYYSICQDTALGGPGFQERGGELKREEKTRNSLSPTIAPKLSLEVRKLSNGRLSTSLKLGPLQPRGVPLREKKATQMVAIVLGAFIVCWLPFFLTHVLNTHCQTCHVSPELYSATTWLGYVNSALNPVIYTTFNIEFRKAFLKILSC
Excerpt: There is great interest in identifying small molecule ligands for G-protein coupled receptors (GPCRs) as nearly 50% of all FDA-approved drugs target these important receptor proteins. […] Amongst the dopamine receptors (DARs), the D2 is arguably one of the most validated drug targets in neurology and psychiatry. For instance, all receptor-based antiparkinsonian drugs primarily work via stimulating the D2 DAR, whereas all FDA-approved antipsychotic agents are antagonists of this receptor. The D2 DAR is also therapeutically targeted in other disorders such as restless legs syndrome, tardive dyskinesia, Tourette's syndrome, and hyperprolactinemia. […] This is an selectivity assay to test the lead compounds against the D3 receptor, using a beta arrestin assay. NIH Molecular Libraries Probe Production Network [MLPCN] NIH Chemical Genomics Center [NCGC] Grant: NS0676421 PI Name: David Sibley, National Institutes of Neurological Disorders and Stroke
DiscoveRx D3 cells were thawed from frozen stock and seeded at 2,100 cells/ 3 uL/well media (DiscoveRx Plating Reagent 2) with MultiDrop Combi dispenser (Thermo Scientific, Logan, UT) onto white tissue culture treated 1536-well Aurora plates (Brooks Automation, Chelmsford, MA) and allowed to attach overnight at 37 deg C, 5% CO2. Next, 23 nL/well of compound solutions in DMSO were added with a pintool transfer (Kalypsis, San Diego, CA). As the positive control, 1 uL/well dopamine (EC100, 57 uM final concentration) diluted in buffer (HBSS + 10 mM HEPES + SMB + 0.1% Tween-20) was dispensed to 1 column of each plate. The rest of the plate was dispensed with buffer only, 1 uL/well as well. The cells were stimulated by compounds or dopamine control for 90 minutes at 37 deg C, 5% CO2, after which 1.5 ul/well of DiscoveRx detection reagent was added with BioRAPTR FRD dispenser. The detection reagent was prepared by mixing of Galacton Star Substrate, Emerald II solution and PathHunter buffer (supplied by the assay kit) together at 1:5:19 proportion accordingly just prior to dispensing. The plates were incubated at ambient temperature for 1 hour and then the luminescent signal was read on ViewLux plate reader (PerkinElmer, Waltham, MA).
`CCN1C(=O)c2ccccc2[S@](=O)c2ccc(C(=O)NCc3ccc(C#N)cc3)cc21` was tested, and the Potency was 1.62 µM (active).
For `OC1(c2ccc(Cl)cc2)CCN(Cc2c[nH]c3ccccc23)CC1`, the Potency was 0.0646 µM (active).
With `CN1C(=O)c2ccccc2[S@@](=O)c2ccc(C(=O)NCCc3cccs3)cc21` the Potency was “inactive”.
In the case of `CN1C(=O)c2ccccc2[S@](=O)c2ccc(C(=O)NCc3ccc(Br)cc3)cc21`, the Potency is reported as 4.58 µM (active).
In the case of `CCN1C(=O)c2ccccc2S(=O)c2ccc(C(=O)NCc3ccc(OC)cc3)cc21` (stereo not drawn), the Potency is reported as 5.76 µM (active).
With `CN1C(=O)c2ccccc2[S@](=O)c2ccc(C(=O)NCCN3CCCC3)cc21` the Potency was 4.58 µM (active).
For `CN1C(=O)c2ccccc2[S@](=O)c2ccc(C(=O)NCCc3cccs3)cc21`, the Potency was 12.9 µM (active).
With `CCN1C(=O)c2ccccc2[S@](=O)c2ccc(C(=O)NCc3ccc(F)cc3)cc21` the Potency was 3.24 µM (active).
`CCN1C(=O)c2ccccc2[S@](=O)c2ccc(C(=O)N[C@H](C)c3ccc(Br)cc3)cc21` was tested, and the Potency was 9.13 µM (active).
With `CN1C(=O)c2ccccc2S(=O)c2ccc(C(=O)NCCc3cccs3)cc21` (stereo not drawn) the Potency was 20.4 µM (active).
With `CN1C(=O)c2ccccc2[S@](=O)c2ccc(C(=O)NCc3ccc(Cl)cc3)cc21` the Potency was 10.2 µM (active).
With `CN1C(=O)c2ccccc2[S@](=O)c2ccc(C(=O)NCc3cccnc3)cc21` the Potency was 14.5 µM (active).
With `CCN1C(=O)c2ccccc2[S@](=O)c2ccc(C(=O)NCc3ccc(OC)cc3)cc21` the Potency was 2.89 µM (active).
